Shown are actives, neighbours in structure and some others; about 3.9% of the full set was active somewhere.
Autofluor counter – counter-screen for toxin protease inhibitors: compound fluorescence. compound autofluorescence counterscreen, microsphere flow cytometry; hits give high values. fluorescence intensity (test concentration not listed). hit rate 3.1% among 360,000; in the data active means fluorescence intensity above about 16000; inconclusive means no clear call, values can overlap the other calls
MazF activator – increases E. coli MazEF RNase cleavage of RNA; P0AE70; FAM/BHQ RNA-DNA oligo cleavage fluorescence, 5 h; activation, % at 20 µM; hit rate 0.32% among 350,000; in the data active means activation above about 50%
Vc quorum ag – quorum light induction in luxS cqsA deficient V. cholerae | V. cholerae BH1578 lux reporter, luminescence, 6 h | activation, % at 18.7 µM | hit rate 0.16% among 350,000 | AID 588436; in the data active means activation mostly above about 9.7%, no sharp cut-off; inconclusive means no clear call, values can overlap the other calls; inactive means mostly below about 3.7%
BoNT-F LC inh – blocks Botulinum neurotoxin F light chain protease; Multiplex microsphere protease cleavage assay, flow cytometry; inhibition, % at 10 µM; hit rate 0.22% among 360,000; in the data active means inhibition above about 35%, passing the limit was not always enough; inconclusive means no clear call, values can overlap the other calls; further: plate controls were buffer without enzyme for full effect and enzyme alone for no effect
Anthrax LF prot – inhibitors of Bacillus anthracis lethal factor protease; multiplex microsphere protease cleavage assay, LF; hit rate 0.12% among 360,000; P15917; inhibition, % at 10 µM; further: plate controls were buffer without enzyme for full effect and enzyme alone for no effect
Target sequence (P15917 whole entry, looked up): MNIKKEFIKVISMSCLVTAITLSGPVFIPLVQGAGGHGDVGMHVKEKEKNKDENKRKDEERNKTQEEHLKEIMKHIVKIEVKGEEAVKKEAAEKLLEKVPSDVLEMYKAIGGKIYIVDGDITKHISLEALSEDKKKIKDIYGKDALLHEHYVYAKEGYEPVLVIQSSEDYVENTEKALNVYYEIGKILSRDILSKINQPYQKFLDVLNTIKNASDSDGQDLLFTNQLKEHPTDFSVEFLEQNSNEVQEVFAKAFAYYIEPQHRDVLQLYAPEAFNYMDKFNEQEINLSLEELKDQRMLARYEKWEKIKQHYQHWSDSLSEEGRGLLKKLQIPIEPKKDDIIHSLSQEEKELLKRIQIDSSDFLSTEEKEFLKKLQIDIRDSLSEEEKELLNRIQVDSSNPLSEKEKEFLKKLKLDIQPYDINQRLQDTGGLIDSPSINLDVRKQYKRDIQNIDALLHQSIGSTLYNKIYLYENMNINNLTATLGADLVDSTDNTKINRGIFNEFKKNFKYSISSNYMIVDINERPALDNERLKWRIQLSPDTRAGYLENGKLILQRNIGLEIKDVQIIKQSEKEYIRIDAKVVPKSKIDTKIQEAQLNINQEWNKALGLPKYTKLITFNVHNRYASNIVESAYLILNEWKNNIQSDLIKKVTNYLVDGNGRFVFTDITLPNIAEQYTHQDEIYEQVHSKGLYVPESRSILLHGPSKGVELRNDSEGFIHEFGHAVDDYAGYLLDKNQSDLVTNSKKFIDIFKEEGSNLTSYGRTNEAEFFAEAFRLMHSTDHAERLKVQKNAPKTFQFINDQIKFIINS
BoNT A protease – inhibitors of Botulinum neurotoxin A light chain protease. multiplex microsphere protease substrate cleavage, flow cytometry. inhibition, % at 10 µM. hit rate 0.17% among 360,000; further: plate controls were buffer without enzyme for full effect and enzyme alone for no effect
Starred values were filed as active, the others as inactive. Unless noted, no stated cut-off is given here; in the data, active means inhibition above about 30%; inconclusive means no clear call, values can overlap the other calls; inactive means below that.

Results for Cn1c(=O)c2c(nc(NCc3ccco3)n2CCc2ccccc2)n(C)c1=O ?
Autofluor counter: 2986; MazF activator: -9.3; BoNT-F LC inh: -2.9; Anthrax LF prot: -1.8; BoNT A protease: 0.7

How did CC(NC(=O)c1cccc(F)c1)C(c1cccs1)N1CCN(C)CC1 (centres undefined) do in these assays?
Autofluor counter: 23669*; MazF activator: -2.2; Vc quorum ag: -0.2; BoNT-F LC inh: -4.9; Anthrax LF prot: 0.8; BoNT A protease: -4.6

How did COC(=O)c1ccc(OCC(=O)c2ccccc2OC)cc1 do in these assays?
Autofluor counter: 20757*; MazF activator: -8.1; Vc quorum ag: inactive; BoNT-F LC inh: 4.9; Anthrax LF prot: -7.3; BoNT A protease: inconclusive

Results for COc1cccc(-c2csc(N3CCN(C(=O)Nc4ccccc4OC)CC3)n2)c1 ?
Autofluor counter: 21006*; MazF activator: 1.3; Vc quorum ag: -0.5; BoNT-F LC inh: -6.6; Anthrax LF prot: -5.4; BoNT A protease: inconclusive

Results for COc1ccc(CNc2oc(COc3ccccc3)nc2C#N)cc1 ?
Autofluor counter: 9489; MazF activator: -9.7; Vc quorum ag: 0.5; BoNT-F LC inh: 3.3; Anthrax LF prot: -9.9; BoNT A protease: 1.4

How did COc1cccc(C(c2c(O)nc(SC)n(C)c2=O)c2c(O)nc(SC)n(C)c2=O)c1 do in these assays?
Autofluor counter: 21226*; MazF activator: 0.3; Vc quorum ag: -2.0; BoNT-F LC inh: 4.3; Anthrax LF prot: -4.0; BoNT A protease: 2.2

Results for OC(Cc1ccccc1)c1ncc(-c2ccc3ccccc3c2)[nH]1 (centres undefined) ?
Autofluor counter: 3606; Vc quorum ag: inactive; BoNT-F LC inh: -1.6; Anthrax LF prot: -5.8; BoNT A protease: 0.1

What do the screens show for `NC(=O)c1cccn1Cc1ccccc1Cl`?
Autofluor counter: 22851*; MazF activator: 1.0; Vc quorum ag: -1.4; BoNT-F LC inh: 2.2; Anthrax LF prot: 3.3; BoNT A protease: -0.1

What do the screens show for `COc1cc(C(=O)NCC(c2ccco2)N2CCCC2)ccc1OCc1c(C)noc1C` (centres undefined)?
Autofluor counter: 23986*; MazF activator: -1.4; Vc quorum ag: inactive; BoNT-F LC inh: -3.3; Anthrax LF prot: -1.5; BoNT A protease: -1.5

What do the screens show for `CC(C)/C=C1\CC/C(=C\c2ccc(N(C)C)cc2)C1=O`?
Autofluor counter: 6586; MazF activator: 419.4*; Vc quorum ag: 0.3; BoNT-F LC inh: 9.4; Anthrax LF prot: 15.7; BoNT A protease: 34.2*

What do the screens show for `COc1cccc(N2CCN(C(=O)C3CCC(=O)N(C4CCCCCC4)C3)CC2)c1` (centres undefined)?
Autofluor counter: 5336; MazF activator: -4.5; Vc quorum ag: -0.3; BoNT-F LC inh: -8.2; Anthrax LF prot: -6.0; BoNT A protease: -4.5

How did COc1cc(Cl)c(C)cc1NC(=O)CCN1C(=O)NC(C)(C)C1=O do in these assays?
MazF activator: 5.6; Vc quorum ag: 2.1

Results for CCn1c(NC(C)=O)c(-c2ccccc2Cl)c(=O)c2ccccc21 ?
Autofluor counter: 3659; MazF activator: -7.4; Vc quorum ag: -0.3; BoNT-F LC inh: 9.8; Anthrax LF prot: 1.5; BoNT A protease: 1.4

What do the screens show for `Cn1nnnc1SCCNCc1ccc(Cl)cc1`?
Autofluor counter: 17333*; MazF activator: -0.6; Vc quorum ag: -2.2; BoNT-F LC inh: -9.2; Anthrax LF prot: -2.4; BoNT A protease: inconclusive

What do the screens show for `c1ccc(COc2ncnc3c2ncn3CCCNCC(c2ccccc2)c2ccccc2)cc1`?
Autofluor counter: 3952; MazF activator: -11.9; Vc quorum ag: -0.4; BoNT-F LC inh: -18.8; Anthrax LF prot: -5.7; BoNT A protease: -0.4

What do the screens show for `COC1=CC(=O)C[C@@H](C)[C@]12Oc1c(Cl)c(OC)cc(OC)c1C2=O`?
Autofluor counter: 6086; MazF activator: -0.3; Vc quorum ag: -3.0; BoNT-F LC inh: -6.1; Anthrax LF prot: -1.3; BoNT A protease: -0.3

Results for COc1ccc(COC(=O)C2=C(C)NC(=O)NC2c2cccc(OC)c2OC)cc1 (centres undefined) ?
Autofluor counter: 3178; MazF activator: 0.5; Vc quorum ag: -3.2; BoNT-F LC inh: inconclusive; Anthrax LF prot: 10.1; BoNT A protease: 2.0

How did OC(COCc1ccccc1)CN1CCN(c2ccccc2F)CC1 (centres undefined) do in these assays?
Autofluor counter: 22811*; MazF activator: 0.4; Vc quorum ag: inactive; BoNT-F LC inh: -0.8; Anthrax LF prot: -1.5; BoNT A protease: 0.8

What do the screens show for `O=C(CN1CCCCC1)NCC(=O)Nc1ccc(F)c(F)c1F`?
Autofluor counter: 3805; MazF activator: 7.5; Vc quorum ag: inactive; BoNT-F LC inh: -11.3; Anthrax LF prot: -0.3; BoNT A protease: -0.7

Results for C=CCOc1ccc(C2C(C(=O)c3cccs3)=C(O)C(=O)N2c2nnc(C)s2)cc1 (centres undefined) ?
Autofluor counter: 7000; MazF activator: 315.0*; Vc quorum ag: -0.3; BoNT-F LC inh: 169.7*; Anthrax LF prot: 1.0; BoNT A protease: -1.1

Results for Cc1cc(C)n2nc(SCc3c(F)cccc3Cl)nc2n1 ?
Autofluor counter: 2833; MazF activator: -0.5; Vc quorum ag: 0.6; BoNT-F LC inh: 0.5; Anthrax LF prot: 17.6; BoNT A protease: 1.2

How did N#Cc1sc2nc(-c3cccs3)cc(-c3ccc(Cl)cc3)c2c1N do in these assays?
Autofluor counter: 16199*; MazF activator: -7.8; Vc quorum ag: -0.2; BoNT-F LC inh: 1.6; Anthrax LF prot: 11.7; BoNT A protease: inconclusive

What do the screens show for `NC(=O)c1c(NC(=O)c2ccccc2)sc2c1CCN(Cc1ccccc1)C2`?
Autofluor counter: 5985; MazF activator: 116.4*; Vc quorum ag: -1.5; BoNT-F LC inh: -9.0; Anthrax LF prot: -8.9; BoNT A protease: -0.5

What do the screens show for `NC(=O)c1ccc(Oc2ccc(C(N)=O)cc2)cc1`?
Autofluor counter: 3413; MazF activator: -10.7; Vc quorum ag: -0.4; BoNT-F LC inh: 0.0; Anthrax LF prot: -6.4; BoNT A protease: -0.5

Results for Cc1ccc(C=Nc2ccccc2C(N)=O)s1 ?
Autofluor counter: 2547; MazF activator: -1.6; Vc quorum ag: inactive; BoNT-F LC inh: 1.3; Anthrax LF prot: 0.5; BoNT A protease: 0.5

What do the screens show for `COc1ccc(N(C)S(=O)(=O)c2ccc3c(c2)CCC(=O)N3)cc1`?
Autofluor counter: 20669*; MazF activator: -7.6; Vc quorum ag: -0.4; BoNT-F LC inh: -2.0; Anthrax LF prot: -3.1; BoNT A protease: -0.2

How did COc1ccc(OC)c(NC(=O)C2CCN(c3cc(-c4ccccc4)nc4ncnn34)CC2)c1 do in these assays?
Autofluor counter: 22638*; MazF activator: 2.7; Vc quorum ag: -0.2; BoNT-F LC inh: 0.7; Anthrax LF prot: 3.2; BoNT A protease: 3.1

Results for CCN(CC)c1c2c(c(C#N)c3nc4ccccc4n13)CCC2 ?
Autofluor counter: 16264*; MazF activator: 26.7; Vc quorum ag: inactive; BoNT-F LC inh: -1.3; Anthrax LF prot: -3.2; BoNT A protease: -0.6

Results for Cc1nc(NS(=O)(=O)c2ccc(Cl)s2)c2c3c(sc2n1)CCCC3 ?
Autofluor counter: 4603; MazF activator: 2.0; Vc quorum ag: -5.5; BoNT-F LC inh: -7.8; Anthrax LF prot: 2.2; BoNT A protease: 0.3
